Common to all, as to test: protein-binding microarray (PBM); PBM: ~300 nM protein, 6 mM HEPES pH 7.8, 80 mM KCl, 0.5 mM EDTA, 0.5 mM EGTA, 6% glycerol, 35 ng/ul poly-dIdC, 1% milk, 1 h, room temperature; Ap Aiptasia and Nv Nematostella (sea anemones) / Co Capsaspora / Aq Amphimedon (sponge) / Dm Drosophila / Hu human; RHD is the Rel homology domain; high values mean tight binding
Common to all, as to details: dsDNA, one strand shown

The target in test [1] is T1, GST-Ap-NF-kB RHD (Exaiptasia pallida (Aiptasia), UniProt A0A913YAJ5 2-422).
T1 sequence: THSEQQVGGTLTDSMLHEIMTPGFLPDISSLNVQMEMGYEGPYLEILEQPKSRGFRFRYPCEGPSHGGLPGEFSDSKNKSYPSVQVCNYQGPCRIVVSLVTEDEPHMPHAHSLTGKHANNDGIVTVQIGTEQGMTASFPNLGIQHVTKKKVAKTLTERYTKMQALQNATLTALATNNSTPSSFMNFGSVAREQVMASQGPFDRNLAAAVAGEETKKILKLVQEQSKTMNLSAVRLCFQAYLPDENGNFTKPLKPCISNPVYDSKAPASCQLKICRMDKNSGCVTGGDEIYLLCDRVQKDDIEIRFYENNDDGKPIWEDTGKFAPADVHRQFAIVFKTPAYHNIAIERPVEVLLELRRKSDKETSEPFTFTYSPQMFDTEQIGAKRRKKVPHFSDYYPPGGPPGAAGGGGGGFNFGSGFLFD

Test [2] deals with T2, GST-Nv-NF-kB (Cys allele) (Nematostella vectensis, UniProt E5G601 2-411).
T2 sequence: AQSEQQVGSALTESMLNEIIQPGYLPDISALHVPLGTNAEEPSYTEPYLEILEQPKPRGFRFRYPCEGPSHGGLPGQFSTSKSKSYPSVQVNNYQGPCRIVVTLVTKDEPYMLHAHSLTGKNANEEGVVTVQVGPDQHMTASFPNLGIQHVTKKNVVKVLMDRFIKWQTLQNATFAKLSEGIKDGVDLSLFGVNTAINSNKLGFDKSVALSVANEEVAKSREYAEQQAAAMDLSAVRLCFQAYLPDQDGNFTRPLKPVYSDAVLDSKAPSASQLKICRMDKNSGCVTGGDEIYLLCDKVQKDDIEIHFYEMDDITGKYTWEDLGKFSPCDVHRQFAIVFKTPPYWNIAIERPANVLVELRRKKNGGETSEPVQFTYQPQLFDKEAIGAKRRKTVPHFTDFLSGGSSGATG

Test [3] deals with T3, GST-Nv-NF-kB (Ser allele) (Nematostella vectensis, UniProt A7UNT2 2-411).
T3 sequence: T2 sequence with Q21R, C66S, S207N, E215Q, V217A, E225K, A268E, D399E

The target in test [4] is T4, GST-Co-NF-kB (Capsaspora owczarzaki, UniProt F1ARL5 200-546).
T4 sequence: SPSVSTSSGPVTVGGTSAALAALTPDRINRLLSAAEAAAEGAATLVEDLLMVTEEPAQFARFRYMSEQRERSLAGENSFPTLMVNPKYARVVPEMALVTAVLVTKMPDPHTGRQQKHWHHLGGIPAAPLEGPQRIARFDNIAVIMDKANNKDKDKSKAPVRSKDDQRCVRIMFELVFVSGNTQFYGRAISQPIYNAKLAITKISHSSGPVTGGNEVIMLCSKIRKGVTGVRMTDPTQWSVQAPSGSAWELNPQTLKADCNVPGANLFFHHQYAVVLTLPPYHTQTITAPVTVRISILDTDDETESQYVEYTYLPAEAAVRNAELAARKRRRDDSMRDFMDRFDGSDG

Test [5] concerns the target T5, GST-Dm-Relish (Drosophila melanogaster, UniProt Q94527 99-473).
T5 sequence: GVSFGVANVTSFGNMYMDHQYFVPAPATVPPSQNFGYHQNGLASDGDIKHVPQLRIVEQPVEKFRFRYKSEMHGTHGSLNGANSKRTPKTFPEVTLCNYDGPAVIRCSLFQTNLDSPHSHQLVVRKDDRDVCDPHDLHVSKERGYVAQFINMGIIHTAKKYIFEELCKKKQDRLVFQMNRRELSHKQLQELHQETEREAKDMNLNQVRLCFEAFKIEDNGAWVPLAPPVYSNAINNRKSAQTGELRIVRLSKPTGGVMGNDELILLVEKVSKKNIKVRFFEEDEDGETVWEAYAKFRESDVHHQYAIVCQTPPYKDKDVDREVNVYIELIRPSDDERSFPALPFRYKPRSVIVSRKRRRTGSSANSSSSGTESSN

For test [6], the target named is T6, GST-Aq-NF-kB (Amphimedon queenslandica, UniProt A9Y5G7 2-389).
T6 sequence: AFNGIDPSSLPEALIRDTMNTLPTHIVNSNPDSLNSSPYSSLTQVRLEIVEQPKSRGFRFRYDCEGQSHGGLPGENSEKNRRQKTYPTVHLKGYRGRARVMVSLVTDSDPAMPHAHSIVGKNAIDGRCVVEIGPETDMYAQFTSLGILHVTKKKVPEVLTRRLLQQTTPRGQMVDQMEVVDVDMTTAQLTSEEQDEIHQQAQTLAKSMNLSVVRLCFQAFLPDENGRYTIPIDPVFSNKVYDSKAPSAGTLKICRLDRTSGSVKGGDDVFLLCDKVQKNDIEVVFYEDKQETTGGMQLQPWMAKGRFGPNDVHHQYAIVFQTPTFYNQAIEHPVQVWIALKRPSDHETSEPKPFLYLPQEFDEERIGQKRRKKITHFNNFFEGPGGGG

In test [7] the target is GST-Hu-p50 (Homo sapiens, UniProt P19838 7-356).

Positions count from the first letter of the chain named.

GST-Hu-p50, sequence (P19838 7-356): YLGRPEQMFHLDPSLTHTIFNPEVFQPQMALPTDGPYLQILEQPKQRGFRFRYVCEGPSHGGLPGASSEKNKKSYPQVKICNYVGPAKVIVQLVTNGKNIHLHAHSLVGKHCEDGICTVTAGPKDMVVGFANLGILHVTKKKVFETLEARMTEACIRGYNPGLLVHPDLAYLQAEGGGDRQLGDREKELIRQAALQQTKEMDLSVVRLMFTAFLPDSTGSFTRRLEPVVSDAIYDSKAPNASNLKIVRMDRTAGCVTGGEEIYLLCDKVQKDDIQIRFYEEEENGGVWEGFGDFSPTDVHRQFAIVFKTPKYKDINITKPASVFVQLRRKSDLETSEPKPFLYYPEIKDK

As for “CCGATTAACATCAAAAGAGTCCCTGATGTTAATCGGGTCTTGATTCGCTTGACGCTGCTG”, the binding signal in test [1] is 5.39 z-score; in test [2] it was 5.99 z-score; in test [3], 5.71 z-score; in test [4], 1.5 z-score; in test [5], 5.32 z-score; in test [6], 5.91 z-score. For the same sequence, the binding signal in test [7] was found to be 4.6 z-score.
With “CCGATTAACATCACCCCATCCCCTGATGTTAATCGGGTCTTGATTCGCTTGACGCTGCTG”, the binding signal in test [1] was 4.19 z-score; in test [2], 2.64 z-score; in test [3], 4.17 z-score; in test [4], 2.99 z-score; in test [5], 2.37 z-score; in test [6], 3.17 z-score. Besides, the binding signal in test [7] was 3.3 z-score.
As to “CCGATTAACATCAAAAAAAACCCTGATGTTAATCGGGTCTTGATTCGCTTGACGCTGCTG”, the binding signal in test [1] was found to be 5.46 z-score; in test [2], 6.25 z-score; in test [3] it was 6.4 z-score; in test [4], 1.62 z-score; in test [5] it was 7.4 z-score; in test [6], 7.35 z-score. This sequence registered a binding signal in test [7] of 5.56 z-score.
For “CCGATTAACATCAAGGGGGGGTGTGATGTTAATCGGGTCTTGATTCGCTTGACGCTGCTG”, the binding signal in test [1] was 4.34 z-score; in test [2], 2.8 z-score; in test [3], 3.53 z-score; in test [4], 4.12 z-score; in test [5], 4.4 z-score; in test [6], 3.77 z-score. Moreover, the binding signal in test [7] was 4.28 z-score.
In the case of “CCGATTAACATCAGGAATCCCCATGATGTTAATCGGGTCTTGATTCGCTTGACGCTGCTG”, the binding signal came out at 8.61 z-score in test [1]; 8.08 z-score in test [2]; 7.76 z-score in test [3]; 3.4 z-score in test [4]; 9.13 z-score in test [5]; 6.35 z-score in test [6]. This sequence returned a binding signal in test [7] of 6.22 z-score.
Take “CCGATTAACATCAGGGGGAACCCTGATGTTAATCGGGTCTTGATTCGCTTGACGCTGCTG”: the binding signal in test [1] is 8.64 z-score; in test [2] it was 7.75 z-score; in test [3], 7.25 z-score; in test [4], 8.49 z-score; in test [5] it was 9.93 z-score; in test [6], 8.13 z-score. This sequence also displayed a binding signal in test [7] of 6.39 z-score.
Turning to “CCGATTAACATCAGGGTATTTAATGATGTTAATCGGGTCTTGATTCGCTTGACGCTGCTG”, the binding signal is 2.74 z-score in test [1]; 4.26 z-score in test [2]; 4.73 z-score in test [3]; 1.37 z-score in test [4]; 3.25 z-score in test [5]; 4.14 z-score in test [6]. In addition, the binding signal in test [7] was 4.41 z-score.
As to “CCGATTAACATCAGGGGAATTCATGATGTTAATCGGGTCTTGATTCGCTTGACGCTGCTG”, the binding signal in test [1] came to 9.45 z-score; in test [2] it was 10.8 z-score; in test [3], 10.8 z-score; in test [4], 6.94 z-score; in test [5], 7.6 z-score; in test [6], 7.5 z-score. The sequence further yielded a binding signal in test [7] of 6.83 z-score.
Take “CCGATTAACATCAGGGGACTCCATGATGTTAATCGGGTCTTGATTCGCTTGACGCTGCTG”: the binding signal turned out to be 6.58 z-score in test [1]; 4.64 z-score in test [2]; 4.65 z-score in test [3]; 1.82 z-score in test [4]; 7.69 z-score in test [5]; 4.63 z-score in test [6]. In addition, the binding signal in test [7] came to 4.91 z-score.
As for “CCGATTAACATCAGGGAGTCCCCTGATGTTAATCGGGTCTTGATTCGCTTGACGCTGCTG”, the binding signal is 10.9 z-score in test [1]; 8.88 z-score in test [2]; 7.04 z-score in test [3]; 4.05 z-score in test [4]; 10.7 z-score in test [5]; 9.35 z-score in test [6]. The sequence further displayed a binding signal in test [7] of 6.52 z-score.
For the sequence “CCGATTAACATCAGGGAACCCCCTGATGTTAATCGGGTCTTGATTCGCTTGACGCTGCTG”, the binding signal turned out to be 13 z-score in test [1]; 11.8 z-score in test [2]; 10.7 z-score in test [3]; 3.7 z-score in test [4]; 11 z-score in test [5]; 11.1 z-score in test [6]. This sequence also gave a binding signal in test [7] of 7.62 z-score.
For the sequence “CCGATTAACATCAATACTTCCCCTGATGTTAATCGGGTCTTGATTCGCTTGACGCTGCTG”, the binding signal was 5.61 z-score in test [1]; 7.52 z-score in test [2]; 9.37 z-score in test [3]; 6.89 z-score in test [4]; 7.81 z-score in test [5]; 5.35 z-score in test [6]. In test [7], this sequence came in with a binding signal of 6.19 z-score.

(Values after paper PMC5700166.)
